Measurements reported in the supplement of paper PMC6555819.

How the values were obtained:
Experiment in all cases: PBM binding z-score (relative to random genomic background probes); higher = stronger binding; sequences stand for … in GC…GCGATTGACAGCGTAGAATGAAGG
[1] = system: LXRa homodimer (NR concentration 270 nM)
Summary of the method: (§1)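 Probes were double-stranded and carried 34-nt variable regions with direct-repeat seeds, single-nucleotide variants, half-site ablations and random human genomic background sequences, printed on custom Agilent 4×180K protein-binding microarrays. Arrays were incubated 1 h with ligand-free nuclear receptor dimers in PBS pH 7.4, 2% milk, 0.02% Triton X-100, 1 mM DTT, 0.2 mg/mL BSA and 0.4 mg/ml salmon testes DNA. Antibodies against each partner (one per run) detected binding, and scanned fluorescence was regression-normalized. Binding z-scores use the random background probes as reference.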

[2] = system: LXRb homodimer (NR concentration 270 nM)
Summary of the method: as §1

[3] = system: PPARg:RXRa (NR concentration 180 nM, RXRa partner concentration 90 nM)
Summary of the method: as §1

[4] = system: PPARg:RXRa 270nM:90nM, anti-RXR (NR concentration 270 nM, RXRa partner concentration 90 nM)
Summary of the method: as §1

[5] = system: PPARg:RXRa 30nM:10nM, anti-RXR (NR concentration 30 nM, RXRa partner concentration 10 nM)
Summary of the method: as §1

[6] = system: PPARg:RXRa 90nM:30nM, anti-RXR (NR concentration 90 nM, RXRa partner concentration 30 nM)
Summary of the method: as §1

[7] = system: PPARg:RXRa DBDmut IVT, anti-RXR (DBD mutation: RXRa K156A/R161A, NR concentration 270 nM, RXRa partner concentration 90 nM)
Summary of the method: as §1

[8] = system: PPARg:RXRa IVT, anti-PPARg (NR concentration 270 nM, RXRa partner concentration 90 nM)
Summary of the method: as §1

[9] = system: PPARg DBDmut:RXRa IVT, anti-PPARg (DBD mutation: PPARg1 K132A/R137A, NR concentration 270 nM, RXRa partner concentration 90 nM)
Summary of the method: as §1

[10] = system: PPARg DBDmut IVT, anti-PPARg (DBD mutation: PPARg1 K132A/R137A, NR concentration 270 nM)
Summary of the method: as §1

[11] = system: PPARg homodimer (NR concentration 180 nM)
Summary of the method: as §1

[12] = system: PXR:RXRa (NR concentration 270 nM, RXRa partner concentration 90 nM)
Summary of the method: as §1

[13] = system: PXR homodimer (NR concentration 270 nM)
Summary of the method: as §1

[14] = system: RARa:RXR (NR concentration 270 nM, RXRa partner concentration 90 nM)
Summary of the method: as §1

[15] = system: RARa homodimer (NR concentration 270 nM)
Summary of the method: as §1

[16] = system: RARb homodimer (NR concentration 270 nM)
Summary of the method: as §1

[17] = system: LXRa:RXRa (NR concentration 270 nM, RXRa partner concentration 90 nM)
Summary of the method: as §1

[18] = system: RARb:RXRa (NR concentration 270 nM, RXRa partner concentration 90 nM)
Summary of the method: as §1

[19] = system: PPARa:RXRa (NR concentration 270 nM, RXRa partner concentration 90 nM)
Summary of the method: as §1

Row | Sequence | PBM binding z-score [1] | PBM binding z-score [2] | PBM binding z-score [3] | PBM binding z-score [4] | PBM binding z-score [5] | PBM binding z-score [6] | PBM binding z-score [7] | PBM binding z-score [8] | PBM binding z-score [9] | PBM binding z-score [10] | PBM binding z-score [11] | PBM binding z-score [12] | PBM binding z-score [13] | PBM binding z-score [14] | PBM binding z-score [15] | PBM binding z-score [16] | PBM binding z-score [17] | PBM binding z-score [18] | PBM binding z-score [19]
1 | CGTCAAAGGTCAATGCTAGGTCAGTGAAAGCATT | 4.73 | 3.46 | 8.14 | 8.21 | 5.21 | 7.67 | 4.79 | 6.13 | 2.05 | 0.936 | 5.64 | 5.96 | 1.66 | 6.85 | 2.5 | 5.56 | – | – | –
2 | CGTCCAAGGTCACAGAGGTCAGTGAATGCCGAGT | 5.07 | 1.08 | 7.01 | 6.54 | 3.38 | 5.63 | 4.6 | 5.63 | 1.12 | 0.337 | 3.92 | – | 12.2 | 6.75 | 2.06 | 5.82 | 6.12 | – | –
3 | GGAACGAGGTCAAAGTTGATAGCATCTGTCGACG | 1.61 | 2.26 | – | 8.63 | 8.72 | 9.4 | 6.14 | 6.45 | 0.31 | 1.24 | 2.56 | 5.91 | 2.54 | 6.93 | 0.429 | 4.02 | 5.98 | 5.18 | –
4 | AGTCAAACTTCAGGACGAGGTAACGTAAAGCACG | -0.0988 | -0.504 | 0.919 | -0.132 | 0.281 | -0.00758 | -0.522 | 0.278 | 0.625 | 0.0207 | 0.24 | -0.409 | -0.112 | 0.165 | 0.202 | 0.304 | -0.137 | 0.545 | –
5 | AGAACGAGGTCACGCTGAGTTGATAGCAGAGTAG | 0.912 | 0.705 | 9.52 | 8.1 | 6.32 | 7.52 | 6.78 | 7.41 | 3.83 | 1.29 | 4.17 | – | 2.35 | 6.71 | 1.26 | 4.38 | 6.2 | – | –
6 | TATACAGGGTCAAAGGCCAAAGTACGAATGTCGA | 3.06 | 2.44 | 9.55 | 7.98 | 7.57 | 8.54 | 2.77 | 5.37 | 2.17 | 1.63 | 4.71 | 5.05 | 0.969 | – | 1.74 | 3.7 | 6.59 | 4.76 | –
7 | CGAACGAGGTCACCAGGACAGTGAAGAGGTTGGA | 0.912 | 0.295 | 8.9 | 7.66 | 5.23 | 6.73 | 5.64 | 6.99 | – | -0.0539 | 3.06 | 5.37 | 0.985 | 5.85 | 1.08 | 4.89 | 5.61 | – | –
8 | CCTTACGGGTCACGAGGTCATAGCACGACGAGCG | 2.73 | 0.62 | 8.56 | 7.55 | 4.61 | 6.67 | 4.66 | 6.02 | 2.06 | 1.59 | 5.34 | – | 2.24 | – | 2.17 | 4.95 | 5.89 | 5.23 | –
9 | CGAACGAGGTCAAAGGACAGTGAAAGGCGACGTA | 0.528 | 1.21 | 8.64 | 7.62 | 5.48 | 8.31 | 5.27 | 6.29 | – | 3.98 | 6.42 | 5.26 | 1.74 | 5.86 | 0.557 | 3.88 | 5.87 | 5.01 | –
10 | TTACCAAGGTCAAGGTCGTTGATCCCTCTGTAGA | 3.05 | 1.11 | 6.32 | 6.38 | 3.44 | 5.46 | 3.67 | 5.09 | 1.64 | 0.631 | 4.12 | 5.31 | 2.27 | 5.57 | 1.71 | 4.86 | 5.51 | – | –
11 | CAAAATAGGTCAAAGGTCAAAGTCGAGCCAACCA | 6.17 | 3.52 | 13.7 | 11.5 | 12.6 | 13.3 | 8.15 | 8.59 | 3.03 | 1.57 | 4.96 | 7.32 | 2.02 | 9.14 | 3.71 | 5.5 | – | – | 7.93
12 | CGTCAAAGGTCAAGGTAACGTAACAGAAAGCAGC | 2.47 | 2.82 | 9.12 | 8.51 | 6.2 | 8.31 | 4.8 | 6.15 | 3.88 | 3.1 | 4.75 | 5.33 | 0.602 | 6.56 | 2.85 | 5.16 | – | – | –
13 | CCTTAAGGGTCACGAGGTTATAGCACGACGAGCG | 0.987 | 0.697 | 8.45 | 7.7 | 4.56 | 6.73 | 4.16 | 5.81 | 1.74 | 1.89 | 4.47 | 5.46 | 0.279 | 6.79 | 1.6 | 5.02 | 5.92 | – | –
14 | CCTTAGGGGTCACTGACAGGTTATAGCATTTGGA | 1.33 | 0.926 | 9.33 | 8.43 | 5.34 | 7.46 | 4.82 | 5.5 | 1.68 | 2.53 | 4.49 | 6.32 | 0.503 | – | 2.05 | 4.99 | 6.55 | – | –
15 | ATCGAAAGGTCGACGAGGTGAGTAAACACCGTTT | 0.0172 | 0.228 | 2.6 | 3.59 | 1.02 | 2.3 | 0.114 | 1.85 | 0.135 | 1.17 | 1.63 | 3.05 | 0.324 | – | 0.378 | 2.98 | 3.58 | 3.85 | –
16 | CCTAGTGGGCCAAGGTCATTGATCAGTCAAAGCA | 0.693 | -0.381 | 4.1 | 4.29 | 1.64 | 3.71 | 3.98 | 4.38 | -0.821 | -0.95 | 2.36 | 3.66 | 1.8 | 3.56 | 0.113 | 3.28 | 2.91 | 3.36 | –
